# ChEMBL document CHEMBL3988442, “University of Dundee, Small-Polar-MMV Screening Library” (2021)
# Out of some 69,000 compounds screened, about 950 (1.4%) showed an effect of 50% or more. Shown is part of a subset that was picked to be rich in strong results.
# Test system: Mycobacterium tuberculosis
# Assay: Cornell M. t heat shock assay; note: in the data most compounds retested in dose-response had high values
# Assay type: functional, organism-based
# Design: dose or concentration left out as unconfirmed
row,SMILES,Percent Effect [%]
1,CC[C@@H]1N(Cc2ccncc2)CCC[C@]12CCC(=O)N2CCOC.O=C(O)C(F)(F)F.O=C(O)C(F)(F)F,-19.31
2,COc1ccc(CN(C)[C@@H]2COC[C@H]2c2ccc(F)cc2)cc1.O=C(O)CC(O)(CC(=O)O)C(=O)O,-8.721
3,CNC(=O)C1Cn2ccnc2C2(CCN(Cc3cccnc3)CC2)O1.O=C(O)C(F)(F)F.O=C(O)C(F)(F)F.O=C(O)C(F)(F)F (centres undefined),-3.867
4,Cc1ncsc1-c1nnc(C2CCCN2C(=O)CCn2cccn2)o1 (centres undefined),13.77
5,Cc1ccc(CN2CCC[C@]3(C(=O)O)CN(C)C[C@@H]3C2)s1.O=C(O)C(F)(F)F.O=C(O)C(F)(F)F,10.8
6,Cl.NC(CC1CCCCC1)c1ccccc1 (centres undefined),1.9
7,COC[C@H]1CCCN1c1nccc(-c2cnn(-c3ccccc3C)c2)n1,57.5
8,Cn1ccnc1CN1CCC2(CC1)CCN(c1ccccc1)C2=O.O=C(O)C(F)(F)F,8.178
9,CN1CC(=O)N(c2ccccc2)CC12CCN(CC1CCOCC1)C2.O=C(O)C(F)(F)F.O=C(O)C(F)(F)F (centres undefined),3.802
10,O=C(CN1CCCC(Cn2cncn2)C1)Nc1cccnc1 (centres undefined),9.071
11,COCCn1cnnc1CNc1cc(C)nc2c(C)c(C)nn12,44.3
12,COCCCNC(=O)Nc1ncc(-c2cccc(OC)c2)n1CCOC,-7.26
13,O=C(c1cccc2cccnc12)N1CC[C@@]2(CCCO2)[C@@H](O)C1,50.53
14,O=C(O)C(F)(F)F.O=C(O)C(F)(F)F.c1ccc(CO[C@@H]2CN(Cc3nccs3)[C@@H]3COC[C@@H]32)nc1,32.68
15,Cc1csc(C2(NCc3csc(C4CC4)n3)CCCC2)n1,41.22
16,COc1ccc(CNCc2ccnc(N3CCCC3)c2)c(OC)c1.Cl,15.53
17,Cl.O=C(C1CCCCC1)N1C[C@H]2CNC[C@H]2C1,-3.289
18,CC(C)NC(=O)c1sc2ccccc2c1[C@H]1CC[C@H](CN)CC1.Cl,6.071
19,NC(=O)c1ccc(CNC(=O)Nc2cn[nH]c2)cc1,-17.84
20,CC(C)(C)c1cn2c(n1)C(CNCc1ccccn1)CCC2 (centres undefined),70.45

row,SMILES,Percent Effect [%]
1,Cc1ccsc1CN1CCc2nc3ccsc3c(=O)n2CC1.Cl,3.746
2,COc1ccc(CN2Cc3nnn(C)c3C(COCCN(C)C)C2)cc1.O=C(O)C(F)(F)F.O=C(O)C(F)(F)F (centres undefined),-24.51
3,Cl.c1nnc(Nc2cncc(C3CCCN3)n2)s1 (centres undefined),104.6
4,COCCN1C[C@@H]2CN(Cc3ccc(C)s3)CCC[C@]2(C(=O)O)C1.O=C(O)C(F)(F)F.O=C(O)C(F)(F)F,-29.4
5,Fc1ccccc1C(CNc1ccncn1)N1CCCC1 (centres undefined),-9.26
6,Cc1noc(C)c1CN1CCn2cc(CNc3ccccn3)nc2C1.O=C(O)C(F)(F)F.O=C(O)C(F)(F)F,4.3
7,COc1ccc(CNC(C)c2ccccc2Cl)c(OC)c1OC.Cl (centres undefined),-26.61
8,COc1cc(C)c(-c2ccc(F)c3c2OC(CN)C3)cc1C (centres undefined),51.67
9,Cc1ccc(CN2CCc3c(COCC4CC4)nn(C)c3C2)s1.O=C(O)C(F)(F)F,-29.84
10,Cc1c(CN2CC[C@@H](N3CCC(O)CC3)[C@H](O)C2)[nH]c2ccc(Cl)cc12,15.96
11,O=C(CS(=O)(=O)c1ncccc1Cl)NC1CCCc2ccccc21 (centres undefined),57.06
12,c1ccc(CCN2CCCC2c2ccnc(Nc3cnccn3)n2)cc1 (centres undefined),57.03
13,CCN(CC)c1ccc(NS(=O)(=O)c2cncc(F)c2)cn1,-17.45
14,CNC(=O)[C@H]1C[C@@H]2CN(Cc3ccc(OC)cc3)C[C@H]1O2.O=C(O)C(F)(F)F,15.08
15,Cc1ccccc1C(=O)N1CC[C@@H](N(C)C)[C@@H]1Cc1cnn(C)c1.O=C(O)C(F)(F)F,-16.62
16,Cc1noc(C)c1CN1CCCC2(CCN(CC3CCCC3)C2)C1.O=C(O)C(F)(F)F (centres undefined),-3.039
17,CC(=O)N1N=C(c2cccs2)OC1C(=O)NCCc1cccc(Cl)c1 (centres undefined),62.85
18,CCN(Cc1nc(COC)no1)C(=O)CCn1c(C)cc2ccccc21,35.71
19,Cn1cc(C(=O)NCc2cn3c(n2)CN(CC2CCOC2)CC3)cn1.O=C(O)C(F)(F)F.O=C(O)C(F)(F)F (centres undefined),-28.66
20,Cc1nc(CN2CCCCC2Cn2cccn2)nc2ccccc12 (centres undefined),49.4

row,SMILES,Percent Effect [%]
1,Cn1nc(CN2CCCCC2)c2c1CN(C(=O)c1cccc(C#N)c1)C2.O=C(O)C(F)(F)F,-14.41
2,CN1CCN(C)C2(CCN(Cc3ccsc3)CC2)C1=O.O=C(O)C(F)(F)F,-19.83
3,O=C(O)C(F)(F)F.O=C(O)C(F)(F)F.O=C(O)C(F)(F)F.c1cncc(CN2CC[C@@H]3O[C@H](COCCN4CCCC4)CC[C@@H]32)c1,-18.74
4,Cn1ccnc1CN1CCC2(CC(=O)N(c3cncnc3)C2)C1.O=C(O)C(F)(F)F (centres undefined),8.638
5,Cc1cnn(CC(C)NCc2csc(-c3ncccn3)n2)c1 (centres undefined),10.59
6,Cc1ccc(C2CCCCCN2Cc2cn(C)nc2C)s1 (centres undefined),11.6
7,O=C(NCc1cnn2cccnc12)c1cccc(CC2CCNCC2)c1,70.42
8,COc1ccccc1C(=O)NC(c1ccccn1)[C@H]1CC[C@H](CN)CC1 (some centres undefined),95.79
9,CCN(CC)Cc1cn2c(n1)CN(C(=O)Cc1ccsc1)CC2.O=C(O)C(F)(F)F,-4.189
10,COc1ccccc1OCCNCc1c(C)nn(C)c1N(C)C.Cl,31.69
11,N#Cc1ccc(N2CCC3(CCC(=O)N3Cc3cccnc3)CC2)nc1.O=C(O)C(F)(F)F.O=C(O)C(F)(F)F,16.15
12,O=C(c1cc(COc2ccc3c(c2)OCO3)[nH]n1)N1CCCC1,27.84
13,c1ccc(-c2cc(CN3C[C@@H]4CC[C@H](C3)N(CC3CC3)C4)on2)cc1,99.84
14,COCCN1CCC(C)(c2cc(O)[nH]n2)CC1,-2.336
15,Cc1nn(C)c(C)c1S(=O)(=O)N1CC[C@H]2O[C@@H](C)C[C@H]2C1.O=C(O)C(F)(F)F,4.759
16,COCCN1CCO[C@H]2CN(Cc3cccc(C)n3)C[C@H]21.O=C(O)C(F)(F)F.O=C(O)C(F)(F)F,-1.731
17,CN(C)C(=O)c1ccc2c(c1)N(C)C(CC(=O)NCc1ncc[nH]1)CO2 (centres undefined),-1.035
18,CCC1COCCN1C(=O)NCc1nccn1Cc1ccccc1 (centres undefined),-21.62
19,CC(=O)Nc1nc(C(=O)Nc2ccc(N3CCCCC3)nc2)cs1,50.82
